Measured values as given in PubChem BioAssay (NCI).
About 79,000 compounds went through this panel and 15% of them were active in at least one assay; those are over-represented in the sample as a whole. Cut-off read from the data, not from the text of the source: active = growth inhibition above about 70%; inactive = the rest.

Legend:
[1] = NCI Yeast Anticancer Drug Screen. Data for the rad50 strain (AID 155);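 note: 0% = growth of vehicle-only cultures of the same strain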; conditions: S. cerevisiae rad50 strain growth inhibition, stronger effect = higher value; at 50.0 µM unless noted
Method in brief: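 Vehicle-treated cultures provide the reference for the growth inhibition reported for compound-exposed, repair-deficient yeast.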

[2] = NCI Yeast Anticancer Drug Screen. Data for the mec2-1 strain (AID 157); conditions: S. cerevisiae mec2-1 strain, stronger effect = higher value; at 50.0 µM unless noted
Method in brief: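 Each compound was tested on mec2-1 yeast, a strain altered in DNA damage repair or cell cycle control. Growth inhibition is reported relative to vehicle.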

[3] = NCI Yeast Anticancer Drug Screen. Data for the sgs1 mgt1 strain (AID 161);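 note: 0% = growth of cultures given vehicle only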; conditions: S. cerevisiae sgs1 mgt1 strain, stronger effect = higher value; at 50.0 µM unless noted
Method in brief: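 Genetically altered yeast, compound exposure, growth inhibition relative to vehicle.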

[4] = NCI Yeast Anticancer Drug Screen. Data for the cln2 rad14 strain (AID 165);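 note: 0% = growth equal to vehicle treated cultures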; conditions: S. cerevisiae cln2 rad14 strain, stronger effect = higher value; at 50.0 µM unless noted
Method in brief: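 Test compounds were added to cln2 rad14 yeast cultures; inhibition of growth was then determined by comparison with vehicle treatment.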

[5] = NCI Yeast Anticancer Drug Screen. Data for the bub3 strain (AID 167); conditions: S. cerevisiae bub3 mutant strain, stronger effect = higher value; at 50.0 µM unless noted
Method in brief: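 Mutant yeast screening strain plus compound; vehicle-treated cultures serve as the 0% inhibition reference.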

[6] = NCI Yeast Anticancer Drug Screen. Data for the mlh1 rad18 strain (AID 175); conditions: S. cerevisiae mlh1 rad18 strain growth inhibition, stronger effect = higher value; at 50.0 µM unless noted
Method in brief: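 Inhibition values reflect reduced growth of mutant yeast versus vehicle-treated controls following compound exposure; the mutations affect DNA damage repair.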

Measured: growth inhibition

O=C(/C=C\c1ccc(Cl)c(Cl)c1)c1ccc(Cl)cc1Cl
inactive: [1] 36.1% | [2] 9.35% | [3] -4.6% | [4] 1.65% | [5] 22.1% | [6] 0.7%

O=C(Oc1ccccc1)C(=O)Oc1ccccc1
inactive: [1] -20.6% | [2] -24.9% | [3] -8.75% | [4] -15.4% | [5] -0.1% | [6] 6.4%

Cc1nc2c(cc1C(=O)NN)c(=O)n(C)c(=O)n2C
inactive: [1] 8.8% | [2] -1.9% | [3] -8.5% | [4] -5.85% | [5] -8.05% | [6] 31.6%

CCCOc1cc2c(cc1C(C)c1ccc(OC)c(C)c1)OCO2 (stereo not given)
inactive: [1] -3.55% | [2] 3.45% | [3] -6% | [4] -87.7% | [5] 4.55% | [6] 4.15%

COC1CC(n2ccc(=O)[nH]c2=O)OC1CO (stereo not given)
inactive: [1] -8.25% | [2] -10.6% | [3] 2.65% | [4] 28.1% | [5] -25.6% | [6] 6.4%

CCn1c2ccccc2c2ccccc21
inactive: [1] 27.2% | [2] -6% | [3] -10.2% | [4] 13.8% | [5] -8.15% | [6] 17.4%

O=S(=O)(O)c1cc(Nc2ccnc3ccccc23)c2c(S(=O)(=O)O)cc(S(=O)(=O)O)cc2c1
inactive: [1] 15.1% | [2] 24.3% | [3] 4.25% | [4] 12.2% | [5] 10.2% | [6] 19.8%

O=C(Nc1ccc2c(c1)Cc1ccccc1-2)c1cccc2ccccc12
inactive: [1] -4.05% | [2] -20.8% | [3] 0.4% | [4] -47% | [5] 12.2% | [6] -5.2%

CN(/C(=C/C(=O)c1ccccc1)C(=O)c1ccccc1)/C(=C/C(=O)c1ccccc1)C(=O)c1ccccc1
inactive: [1] -27.4% | [2] 3.2% | [3] -0.95% | [4] -5.25% | [5] -4.5% | [6] 26.8%

COc1ccc2oc(=N)c(C(=O)Nc3ccccc3)cc2c1
inactive: [1] 24.2% | [2] 20.1% | [3] -10.5% | [4] 4.9% | [5] -4.85% | [6] -38.4%

COC(=O)C1CCCCCCCCCCC12SCCCS2 (stereo not given)
inactive: [1] -32.5% | [2] -11.4% | [3] -17.5% | [4] 16.2% | [5] -5.7% | [6] -30%

CCOC(=O)NNC(=O)Nc1ccc(O[Si](C)(C)C)cc1
inactive: [1] 13.4% | [2] 10% | [3] 10.3% | [4] 17.1% | [5] 9.75% | [6] 10.9%

Cc1ccc(O)c(C=NCCN=Cc2cc(C)ccc2O)c1.[Zn]
inactive: [1] -14.4% | [2] 8.6% | [3] 0.05% | [4] -13% | [5] -43.1% | [6] -32.4%

CCOc1ccc(NC(N)=O)cc1
inactive: [1] -44.5% | [2] -9.85% | [3] -14.5% | [4] -3.7% | [5] -2.55% | [6] 15.2%

CCCCCCCCCCCCCCCCCCCCCCCCCCO
inactive: [1] -16.2% | [2] -10.4% | [3] -13.8% | [4] -8.85% | [5] -1.3% | [6] -7.25%

CN(C)c1ccc(/C=C(\C#N)c2ccc(F)cc2)cc1
inactive: [1] -2.65% | [2] -1.8% | [3] 3.05% | [4] -26.6% | [5] -6.75% | [6] -17.8%

O=c1[nH]c2cccc([N+](=O)[O-])c2c2ccccc12
inactive: [1] 5.85% | [2] 26.6% | [3] 14.1% | [4] 23% | [5] -6.35% | [6] 11.2%

CC(=O)OCCN(CCOC(C)=O)CCOC(C)=O
inactive: [1] -8.4% | [2] -3.5% | [3] -3.4% | [4] -52.3% | [5] -3.4% | [6] 18.5%

CCOC(=O)Cc1nc2ccccc2[nH]1
inactive: [1] 4.4% | [2] -7.85% | [3] -13.2% | [4] -103% | [5] -12.2% | [6] -3.2%

C=CCCCC12CCCc3cccc(c31)NC2=O (stereo not given)
inactive: [1] 48.7% | [2] 17.4% | [3] 24.8% | [4] 48% | [5] 46.5% | [6] 34.6%

Cc1cc2c(c(C(=O)O)c1C)-c1cccc(Cl)c1C2=O
inactive: [1] -15.7% | [2] -2.3% | [3] -23.2% | [4] -20.2% | [5] -13.3% | [6] -27.4%

CNCCc1cn(C2OC(CO)C(O)C(O)C2O)cn1 (stereo not given)
inactive: [1] -7.15% | [2] -17.6% | [3] -22.3% | [4] -40.9% | [5] -28.4% | [6] -13.3%

CCCn1/c(=N\N=O)sc2ccccc21
inactive: [1] -0.45% | [2] 2.9% | [3] -5.5% | [4] -29.6% | [5] -23.1% | [6] 7%

CC(=O)OC1CCC(=O)C2C(C(=O)O)CCCC12 (stereo not given)
inactive: [1] 6.9% | [2] -21.8% | [3] -19.2% | [4] -6.1% | [5] -1.75% | [6] 0.25%

O/N=C(Sc1ccccn1)/C(=N/O)Sc1ccccn1
inactive: [1] -7.25% | [2] 0% | [3] -2.9% | [4] -3.05% | [5] 4.7% | [6] 4.9%

COc1ccc(N=C=Nc2ccc(OC)cc2)cc1
inactive: [1] -1.45% | [2] -15% | [3] 4.15% | [4] 9.6% | [5] -10.2% | [6] -13.6%

Cc1cc(=O)[nH]c(NNC(C#N)c2cccc([N+](=O)[O-])c2)n1 (stereo not given)
inactive: [1] -18.5% | [2] -11.1% | [3] -31.1% | [4] -12.8% | [5] -7.4% | [6] -39.5%

Cn1cnc2nc(Cl)nc(N)c21
inactive: [1] 0% | [2] -4.15% | [3] 6.05% | [4] -16.6% | [5] 7.75% | [6] -9.4%

CCOC(=O)c1nnsc1N/N=C\c1ccc([N+](=O)[O-])cc1
inactive: [1] -5.05% | [2] -15% | [3] -25.7% | [4] 12.3% | [5] -19.5% | [6] 14.3%

CCCc1onc(-c2noc(CCC)c2CC)c1CC
inactive: [1] 15.8% | [2] -6.65% | [3] -1.9% | [4] 9.85% | [5] -19.4% | [6] 15.7%

O=C(Cc1ccccc1)NC/C=N/O
inactive: [1] 26.5% | [2] -20% | [3] 10.2% | [4] -2% | [5] -43.1% | [6] -4.75%

Cc1nc2ccc(Br)cc2c(=O)n1-c1ccc(-c2n[nH]c(=S)n2-c2ccccc2)cc1
inactive: [1] 14% | [2] 13.2% | [3] 13.4% | [4] -27.9% | [5] 6.8% | [6] 42.4%

Nc1c(N2CCOCC2)c(=O)nc2[nH]/c(=C\c3ccccc3)c(=O)n12
inactive: [1] 8.5% | [2] -20.7% | [3] 4.75% | [4] 22% | [5] 8% | [6] -46.8%

CCSC(=Nc1nc2ccc([N+](=O)[O-])cc2s1)SCC
inactive: [1] 43.5% | [2] 31.4% | [3] 33.5% | [4] 14.1% | [5] 25.5% | [6] 12.2%

CN(C)C(=O)NCCN(CCNC(=O)N(C)C)C(=O)N(C)C
inactive: [1] -1.7% | [2] 13.2% | [3] -0.9% | [4] -28.3% | [5] -18.8% | [6] -4.15%

CC(COc1ccc(C(C)(C)C)cc1)OC=O (stereo not given)
inactive: [1] 14.2% | [2] 3.2% | [3] 19.4% | [4] -12.9% | [5] 16.1% | [6] -6.4%

Clc1ccccc1Br
inactive: [1] 2.85% | [2] -11.2% | [3] 4.65% | [4] 0.55% | [5] 2.25% | [6] -8.3%

COc1cccc(C)c1C(=O)O
inactive: [1] -4.05% | [2] 1.7% | [3] 5.7% | [4] -20.1% | [5] -32% | [6] -5.4%

CC(=O)Nc1ccc2ccccc2c1[N+](=O)[O-]
inactive: [1] -11.1% | [2] -14.4% | [3] -17.4% | [4] -64.5% | [5] -35.8% | [6] 15.7%

CCN(CC)CCOC(=O)c1cc2ccccc2s1
inactive: [1] 23.2% | [2] 8.85% | [3] 13.1% | [4] 2.85% | [5] -1.35% | [6] 10.4%
